For 13 molecules, potency estimated from few doses results are on record in publication PMC11062922 (Nature Chemical Biology, 2023).

Common to all, as to set-up: species or system human, MV4-11 + K-562 + COLO205 + SK-N-BE2 + OVCAR-8
For one test, the system named is GSK3A. Particulars: read-out: apparent Kd, n = 1.
The test system of the next test is GSK3B. Particulars: read-out: apparent Kd, n = 1.
Another test has as its system MAPKAPK2. Particulars: read-out: apparent Kd, n = 1.
In another test the test system is MDN1. Particulars: read-out: apparent Kd, n = 1.
The subject of a further test is MYLK3. Particulars: read-out: apparent Kd; compound concentrations:100 nM and 1000 nM (sheet 'Samples'); n = 1.
For a further test, the system named is NQO2. Particulars: read-out: apparent Kd; compound concentrations:100 nM and 1000 nM (sheet 'Samples'); n = 1.
In another test the test system is SMC4. Particulars: read-out: apparent Kd; compound concentrations:100 nM and 1000 nM (sheet 'Samples'); n = 1.
The test system of a further test is HCK. As to conditions: read-out: apparent Kd; compound concentrations: 100 nM and 1000 nM (sheet 'Samples'), CATDS: 0.18431163144464899; n = 1.
For another test, the system named is MAPK14. Particulars: read-out: apparent Kd, compound concentrations: 100 nM and 1000 nM (sheet 'Samples'), n = 1.
In another test the test system is RET. As to conditions: read-out: apparent Kd; compound concentrations: 100 nM and 1000 nM (sheet 'Samples'), CATDS: 0.22274296302997099; n = 1.
A further test deals with YES1. Particulars: read-out: apparent Kd; compound concentrations: 100 nM and 1000 nM (sheet 'Samples'), CATDS: 0.26066512285863302; n = 1.
The next test concerns ILK. As to conditions: read-out: apparent Kd; compound concentrations: 100 nM and 1000 nM (sheet 'Samples'), CATDS: 0.49132594031882498; n = 1.
The next test deals with MAPK10. As to conditions: read-out: apparent Kd, compound concentrations: 100 nM and 1000 nM (sheet 'Samples'), n = 1.
In the next test the test system is IARS. Particulars: read-out: apparent Kd, n = 1.
The subject of a further test is RIOK2. As to conditions: read-out: apparent Kd; compound concentrations: 100 nM and 1000 nM (sheet 'Samples'), CATDS: 0.52054883723006395; n = 1.
The next test deals with HSP90AA1. As to conditions: read-out: apparent Kd; compound concentrations: 100 nM and 1000 nM (sheet 'Samples'), CATDS: 0.146358991547622; n = 1.
The test system of the next test is HSP90B1. As to conditions: read-out: apparent Kd; compound concentrations: 100 nM and 1000 nM (sheet 'Samples'), CATDS: 0.15036452413929899; n = 1.
The next test deals with HSPE1. Particulars: read-out: apparent Kd; compound concentrations: 100 nM and 1000 nM (sheet 'Samples'), CATDS: 0.26644464467786899; n = 1.
For a further test, the system named is PGK1. Particulars: read-out: apparent Kd; compound concentrations: 100 nM and 1000 nM (sheet 'Samples'), CATDS: 0.56711536004942897; n = 1.
The subject of a further test is PKM. Particulars: read-out: apparent Kd; compound concentrations: 100 nM and 1000 nM (sheet 'Samples'), CATDS: 0.16665150952337399; n = 1.
A further test concerns JAK2. Particulars: read-out: apparent Kd, n = 1.
The test system of a further test is MAPK11. As to conditions: read-out: apparent Kd, compound concentrations: 100 nM and 1000 nM (sheet 'Samples'), n = 1.
The subject of a further test is MAPK8. Particulars: read-out: apparent Kd; compound concentrations: 100 nM and 1000 nM (sheet 'Samples'), CATDS: 7.6573616533716707E-2; n = 1.
For a further test, the system named is MAPK9. As to conditions: read-out: apparent Kd; compound concentrations: 100 nM and 1000 nM (sheet 'Samples'), CATDS: 9.6122690538123806E-2; n = 1.
The test system of another test is NLK. As to conditions: read-out: apparent Kd; compound concentrations: 100 nM and 1000 nM (sheet 'Samples'), CATDS: 8.6125216910038493E-2; n = 1.
In another test the test system is NUAK1. As to conditions: read-out: apparent Kd; compound concentrations: 100 nM and 1000 nM (sheet 'Samples'), CATDS: 9.4194293053738595E-2; n = 1.
Another test relates to PIK3CA. Particulars: read-out: apparent Kd; compound concentrations: 100 nM and 1000 nM (sheet 'Samples'), CATDS: 0.76689409603513903; n = 1.
The test system of the next test is PIM2. As to conditions: read-out: apparent Kd; compound concentrations:100 nM and 1000 nM (sheet 'Samples'); n = 1.
A further test concerns LIMK1. Particulars: read-out: apparent Kd; compound concentrations: 100 nM and 1000 nM (sheet 'Samples'), CATDS: 0.71485033586555802; n = 1.
For the next test, the system named is LIMK2. Particulars: read-out: apparent Kd; compound concentrations: 100 nM and 1000 nM (sheet 'Samples'), CATDS: 0.38445187661018698; n = 1.
The mark [1] stands for this setting: compound concentrations:100 nM and 1000 nM (sheet 'Samples').

Where two headings read alike, the source gives them in different places.

For `Cn1cc(C2=C(c3c4n(c5ccccc35)CCN(C(N)=S)C4)C(=O)NC2=O)c2ccccc21` [RO0319377-000], the potency estimated from few doses is 0.427 µM in the test on GSK3A (setting [1]); 0.259 µM in the test with GSK3B (compound concentrations: 100 nM and 1000 nM (sheet 'Samples'), CATDS: 0.32462654335000002); 1.83 µM in the test on MAPKAPK2 (setting [1]); 1.47 µM in the test on MDN1 (setting [1]); 1.64 µM in the test on MYLK3; 1.55 µM with NQO2. In addition, the potency estimated from few doses with SMC4 is 2.13 µM.
Regarding `Cn1cc(C2=C(c3cn(C)c4cc(C(=O)O)ccc34)C(=O)NC2=O)c2ccccc21` [RO0319318-000], the potency estimated from few doses in the test with GSK3A (compound concentrations: 100 nM and 1000 nM (sheet 'Samples'), CATDS: 0.46645523537497902) was 0.612 µM; with GSK3B (compound concentrations: 100 nM and 1000 nM (sheet 'Samples'), CATDS: 0.53874330478413901), 0.458 µM.
Take `Nc1n[nH]c2nnc(-c3ccccc3)c(-c3ccccc3)c12` [GW554060X]: the potency estimated from few doses is 0.424 µM in the test with GSK3A (setting [1]) and 0.833 µM in the test on GSK3B (setting [1]).
Take `COc1cc(Nc2nccc(-c3c(-c4cccc(NC(=O)c5c(F)cccc5F)c4)nn4ccccc34)n2)cc(OC)c1OC` [GSK323521A]: the potency estimated from few doses in the test on HCK was 1.57 µM; in the test on MAPK14 (CATDS: 0.18472106160443499) it was 1.56 µM; with MDN1 (compound concentrations: 100 nM and 1000 nM (sheet 'Samples'), CATDS: 0.171379045218121), 1.86 µM; with RET, 1.07 µM; in the test on YES1, 0.812 µM.
With `Cn1cc(C2=C(c3cn(C)c4cc(Cl)ccc34)C(=O)NC2=O)c2ccccc21` [RO0317597-000], the potency estimated from few doses in the test with ILK was 1.59 µM; in the test with MAPK10 (CATDS: 0.50898583433438105) it was 1.48 µM.
With `CS(=O)(=O)CCNCc1ccc(-c2ccc3ncnc(Nc4ccc(OCc5ccccc5)c(C(F)(F)F)c4)c3c2)o1.Cl` [GW574782A], the potency estimated from few doses with IARS (compound concentrations: 100 nM and 1000 nM (sheet 'Samples'), CATDS: 0.48101189655770898) is 1.95 µM; in the test on RIOK2, 1.67 µM.
Turning to `Cn1cc(C2=C(c3ccccc3C(F)(F)F)C(=O)NC2=O)c2ccccc21` [RO0317717-000], the potency estimated from few doses with HSP90AA1 is 1.69 µM; in the test on HSP90B1, 1.53 µM; in the test on HSPE1, 0.337 µM; in the test on PGK1, 0.0871 µM; in the test with PKM, 1.09 µM.
As for `CN1CCN(Cc2ccc(-c3cc4ncnc(Nc5ccc(OCc6cccc(F)c6)c(Cl)c5)c4s3)o2)CC1` [GW784684X], the potency estimated from few doses with IARS (setting [1]) was 1.61 µM.
As for `O=c1c(Oc2ccc(F)cc2F)cc2cnc(NC3CCOCC3)nc2n1C1CCS(=O)(=O)CC1` [RO5036538-000], the potency estimated from few doses in the test with JAK2 (compound concentrations: 100 nM and 1000 nM (sheet 'Samples'), CATDS: 0.12292389109729) is 0.23 µM; in the test on MAPK10 (CATDS: 0.124709728908191), 0.221 µM; with MAPK11 (CATDS: 7.2010910388864605E-2), 1.42 µM; in the test with MAPK14 (CATDS: 0.47843238213420702) it was 0.0139 µM; in the test with MAPK8 it was 1.06 µM; with MAPK9, 0.462 µM. In addition, the potency estimated from few doses in the test with MAPKAPK2 (compound concentrations: 100 nM and 1000 nM (sheet 'Samples'), CATDS: 0.314538074262177) was 0.0282 µM; in the test on NLK, 0.667 µM; in the test on NUAK1 it was 0.493 µM.
For `NC(=O)c1sc(-n2cnc3cc(C(F)(F)F)ccc32)cc1OCc1ccccc1Br` [GW853609X], the potency estimated from few doses is 1.14 µM in the test on JAK2 (compound concentrations: 100 nM and 1000 nM (sheet 'Samples'), CATDS: 0.37091451707305101); 0.204 µM with PIK3CA.
In the case of `Cl.Nc1c(C(=O)c2cccc(C#CCN3CCOCC3)c2)cnn1-c1ccc(F)cc1` [RO1153320-001], the potency estimated from few doses is 0.815 µM in the test with JAK2 (compound concentrations: 100 nM and 1000 nM (sheet 'Samples'), CATDS: 0.47869568713999899); 0.682 µM in the test with MAPK11 (CATDS: 0.52328893159992096).
For the molecule `CC(=O)N[C@@H](Cc1ccc(OP(=O)(O)O)cc1)C(=O)N[C@H]1CCC(=O)N2CCC[C@@H](C(=O)NCc3ccccc3)N2C1=O` [RO0324253-000], the potency estimated from few doses in the test on JAK2 (setting [1]) is 0.712 µM; with PIM2 it was 1.77 µM.
With `CCCCN(Cc1ccccc1)C(=O)c1ccc(S(=O)(=O)Nc2ccccc2)cc1` [TH257], the values for the potency estimated from few doses with LIMK1 and in the test on LIMK2 were 0.578 µM and 2.32 µM, respectively.
